Test results: PubChem BioAssay (NCI)
This is part of a sample that, as a whole, favours compounds with a hit. Of some 79,000 tested, about 15% had one in any assay. Unmarked numbers belong to inactive results. Active and inactive are the calls of the source. Rule as the data show it: active = growth inhibition above about 70%; inactive = the rest.

Key:
[1] = NCI Yeast Anticancer Drug Screen. Data for the rad50 strain (AID 155);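 also: 0% = growth of vehicle-only cultures of the same strain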; conditions: S. cerevisiae rad50 strain growth inhibition; at 50.0 µM; active compounds read high
Method in brief: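 DNA repair mutant yeast, compound exposure, growth read-out; inhibition is taken relative to vehicle.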

[2] = NCI Yeast Anticancer Drug Screen. Data for the mec2-1 strain (AID 157); conditions: S. cerevisiae mec2-1 strain, at 50.0 µM, active compounds read high
Method in brief: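 Using mec2-1 yeast: add compound, measure growth, express inhibition versus vehicle-treated cultures.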

[3] = NCI Yeast Anticancer Drug Screen. Data for the sgs1 mgt1 strain (AID 161);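 also: 0% = growth of cultures given vehicle only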; conditions: S. cerevisiae sgs1 mgt1 strain, at 50.0 µM, active compounds read high
Method in brief: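 This yeast growth screen uses a strain with defined DNA-repair lesions; compound-treated growth is compared with vehicle-treated growth.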

[4] = NCI Yeast Anticancer Drug Screen. Data for the cln2 rad14 strain (AID 165);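 also: 0% = growth equal to vehicle treated cultures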; conditions: S. cerevisiae cln2 rad14 strain, at 50.0 µM, active compounds read high
Method in brief: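 Yeast strain cln2 rad14, bearing defects in cell cycle control and DNA repair, serves as the test system; values reflect growth inhibition compared with vehicle.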

[5] = NCI Yeast Anticancer Drug Screen. Data for the bub3 strain (AID 167); conditions: S. cerevisiae bub3 mutant strain, at 50.0 µM, active compounds read high
Method in brief: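 In this screen, a yeast mutant lacking normal mitotic checkpoint function is challenged with compound. Relative growth versus vehicle gives the inhibition value.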

[6] = NCI Yeast Anticancer Drug Screen. Data for the mlh1 rad18 strain (AID 175); conditions: S. cerevisiae mlh1 rad18 strain growth inhibition; at 50.0 µM; active compounds read high
Method in brief: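 Steps: expose repair-defective yeast to compound; measure growth; express inhibition against vehicle-treated controls.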

Row | Structure (SMILES) | growth inhibition [1] | growth inhibition [2] | growth inhibition [3] | growth inhibition [4] | growth inhibition [5] | growth inhibition [6]
1 | COC(=O)c1ccc(C(=O)O)cc1 | 5.35% | -2.65% | -8.15% | -6.55% | 0.65% | -6.5%
2 | O=C1OC(=O)C(c2ccccc2)=C1c1ccccc1 | 10.6% | 5% | 9.55% | -10.8% | 5.95% | 24.9%
3 | CCOC(=O)c1cc2nc(NC(=O)c3ccccc3)sc2n1C | 4.85% | 8.3% | 7.3% | 10.3% | 6.4% | 16.8%
4 | CCCCC[CH2][Sn]([CH2]CCCCC)([CH2]CCCCC)[NH]S(=O)(=O)c1ccc(C)cc1 | 99.3% (active) | 99.6% (active) | 99.5% (active) | 99% (active) | 99.2% (active) | 99.3% (active)
5 | COc1ccc(/C=C/[n+]2ccccc2)cc1OC | -1.45% | 4.85% | 4.05% | -14.2% | 10.7% | -3.85%
6 | CCCC[N+](CCCC)(CCCC)CC(=O)[O-] | 5.7% | -3.1% | -19.8% | -45.1% | -8.3% | -24.6%
7 | O=C1c2ccccc2C(=O)N1c1cccc2ccccc12 | 51.4% | 8.2% | 26.6% | -19.4% | 55.7% | 62%
8 | CCOC(=O)/C=C/C=C(\OCC)C1CCC2C3CC=C4CC(OC(C)=O)CCC4(C)C3CCC12C (stereo unspecified) | -4% | -0.35% | 23.1% | 19.4% | -3.3% | -2.55%
9 | CSc1nc(NC2OCC(OC(C)=O)C(OC(C)=O)C2OC(C)=O)c2c(n1)OCC2=O (stereo unspecified) | -17% | -21.6% | -21.6% | 6.1% | 13.4% | -10.5%
10 | CCN(CC)C1=CC(=O)OC1OC (stereo unspecified) | -9.65% | 12.5% | 2% | 8.1% | 3.05% | -4.2%
11 | CSc1ccc(NC(=O)Nc2cccc(F)c2)cc1 | -2.15% | 11.9% | 27.2% | -18.5% | 42.5% | 35.6%
12 | O=C(c1ccccc1)C(c1ccccc1)n1nc2c(c1-c1ccccc1)CCCC2 (stereo unspecified) | 84.4% (active) | 87.2% (active) | 83.9% (active) | 88.4% (active) | 86.4% (active) | 91.4% (active)
13 | C[C@]12CCC3c4ccc(OC(=O)c5ccccc5)cc4CC[C@H]3C1CC[C@@H]2OC(=O)C12OC1CCC2=O (stereo partly specified) | -5.4% | -35.5% | -7.55% | 1.75% | -27.9% | -9.85%
14 | CC(=O)C1C(=O)C(=O)N(c2ccccc2C(C)C)C1=O (stereo unspecified) | 19% | 6.55% | 11.9% | 21.4% | 11.9% | 29.5%
15 | CCO/C=N/n1c(C(=O)NCCCOC)nc2ccccc2c1=O | -6.25% | -20.3% | 7.4% | -5.6% | 4.9% | 1.75%
16 | COc1cc(C2SC(N)=Nc3c2c(C)nn3C(=O)c2ccc(Cl)cc2)ccc1O (stereo unspecified) | -36.7% | 15.8% | -9.55% | -30.4% | 16.8% | -10.2%
17 | CCC1(c2ccccc2)SCC(=O)NC1=O (stereo unspecified) | 21.1% | 4.5% | 12.8% | 10.8% | 18.4% | 6.95%
18 | CCOc1ccc2ccccc2c1 | -28.2% | 0.7% | 1.25% | -49.5% | -3.15% | -19.7%
19 | CC(C)C(CN)(C(C)C)C(C)C | 2.35% | 9.65% | -8.65% | 8.55% | 5.3% | -8.6%
20 | Cc1cccc2c1ccc1ccccc12 | 5.55% | 6% | -5.45% | -9% | -9.65% | 9.5%
21 | O=S1(=O)CS(=O)(=O)OCCO1 | 26.2% | 6.8% | 14.7% | 31.9% | 10.7% | 16.8%
